Source: the supplement of paper PMC10849652
About 7,900 targets were measured; listed, in parts, are those with a hit and a random draw of the rest. About 0.6% of all pairs of compound and target were hits. A number with no mark means an inactive call.

Tests used:
Assay in all cases: log2 fold change, soluble protein after heating vs DMSO (PISA); higher = thermal stabilisation; K562 cells, 10 uM, 30 min; active = over 0.2 and 3.5 SD of the protein, either way, in both replicates (recomputed)
[1] = compound: C#Cc1cccc(Nc2ncnc3cc(OCCOC)c(OCCOC)cc23)c1 [erlotinib]
Outline: (§1)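 Aliquots of K562 cells (2×10^6 cells/mL) treated with 10 μM compound for 30 min were heated for 3 min over 48°C-58°C. After pooling and extraction in PBS with 0.5% NP-40 at 4°C, soluble protein from a 21,000xg, 90 min spin was quantified by TMTpro 16plex LC-MS/MS with channel sums equalised. Thermal stability is expressed against control samples, from duplicates, as a log2 fold change.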

[2] = compound: C/C(=N\NC(=O)C1=CC(=CC=C1)S(=O)(=O)N2CCOCC2)/C3=C(C=CC(=C3)Cl)O
Outline: as §1

[3] = compound: C1=CC(=C(C=C1Cl)C2=NC3=NC=CN=C3C(=N2)NC4=CC=NC=C4)F
Outline: as §1

[4] = compound: C1=CC(=CC=C1C2=NC3=C(N2)C=C(C=C3)C(=O)N)OC4=CC=C(C=C4)Cl
Outline: as §1

[5] = compound: C1=CC2=C(C=CC(=C2)/C=C\3/C(=O)NC(=NCC4=CC=CS4)S3)N=C1
Outline: as §1

[6] = compound: C1=CC2=NC=CN=C2C=C1/C=C/3\C(=O)NC(=O)S3
Outline: as §1

[7] = compound: C1=CC=C(C=C1)C2=NC(=C(N2)C3=CC=NC=C3)C4=CC(=C(C=C4)Cl)O
Outline: as §1

[8] = compound: C1=CC=C2C(=C1)C3=NNC4=CC=CC(=C43)C2=O
Outline: as §1

[9] = compound: C1CCN(C1)C(=O)NC2=CC=CC(=C2)NC3=NC=C(C(=N3)NCCC4=CN=CN4)Br
Outline: as §1

[10] = compound: C1CN(CCC1(CC2=CC=C(C=C2)Cl)N)C3=NC=NC4=C3C=CN4
Outline: as §1

[11] = compound: C1COCCN1CCN2C3=CC=CC=C3N=C2NC(=O)C4=CC(=CC=C4)[N+](=O)[O-] [IRAK-1-4 Inhibitor I]
Outline: as §1

[12] = compound: C=CC(=O)N1CCC[C@@H](n2nc(-c3ccc(Oc4ccccc4)cc3)c3c(N)ncnc32)C1 [ibrutinib]
Outline: as §1

[13] = compound: CC(=O)c1cnc2ccc(-c3cc(Cl)c(O)c(Cl)c3)nc2c1N[C@H]1CC[C@H](CN(C)C)CC1
Outline: as §1

[14] = compound: CC(C)(C)Cn1c(N)nc2ccc(-c3[nH]c(C(C)(C)C)nc3-c3ccc(F)cc3)nc21 [ralimetinib]
Outline: as §1

[15] = compound: CC(C)(O)CC(=O)NCCn1ccc2ncnc(Nc3ccc(Oc4cccc(C(F)(F)F)c4)c(Cl)c3)c21
Outline: as §1

[16] = compound: CC(C)C1=C2N=C(C=C(N2N=C1)NCC3=CC=CC=C3)NCCCCCCN
Outline: as §1

[17] = compound: CC(C)C[C@@H](C=O)NC(=O)[C@H](CC(C)C)NC(=O)[C@H](CC(C)C)NC(=O)OCc1ccccc1
Outline: as §1

[18] = compound: CC(C)N(C[C@H]1O[C@@H](n2cnc3c(N)ncnc32)[C@H](O)[C@@H]1O)[C@H]1C[C@@H](CCc2nc3cc(C(C)(C)C)ccc3[nH]2)C1 [pinometostat]
Outline: as §1

[19] = compound: CC1=C(C(CC(=O)N1)C2=CC=C(C=C2)C(F)(F)F)C(=O)NC3=C(C=C4C(=C3)C=NN4)F
Outline: as §1

[20] = compound: CC1=C(C2=C(C=C1)C(=O)C3=CC=CC=C3N2CCCN)C
Outline: as §1

Chain of UniProt Q8WU79 (Q8WU79 whole entry, looked up): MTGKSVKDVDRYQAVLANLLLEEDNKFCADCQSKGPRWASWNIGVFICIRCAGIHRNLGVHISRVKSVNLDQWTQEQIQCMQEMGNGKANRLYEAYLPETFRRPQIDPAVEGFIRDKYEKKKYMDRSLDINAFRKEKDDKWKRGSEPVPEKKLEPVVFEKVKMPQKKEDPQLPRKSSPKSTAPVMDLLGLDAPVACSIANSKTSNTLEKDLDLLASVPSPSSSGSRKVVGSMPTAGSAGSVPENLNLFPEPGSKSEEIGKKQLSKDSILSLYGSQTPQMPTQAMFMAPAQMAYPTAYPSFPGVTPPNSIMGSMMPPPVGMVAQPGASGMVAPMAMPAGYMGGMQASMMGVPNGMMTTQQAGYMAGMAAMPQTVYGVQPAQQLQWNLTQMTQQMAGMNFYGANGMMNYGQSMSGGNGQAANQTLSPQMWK
Chain of UniProt Q969Z0 (Q969Z0 whole entry, looked up): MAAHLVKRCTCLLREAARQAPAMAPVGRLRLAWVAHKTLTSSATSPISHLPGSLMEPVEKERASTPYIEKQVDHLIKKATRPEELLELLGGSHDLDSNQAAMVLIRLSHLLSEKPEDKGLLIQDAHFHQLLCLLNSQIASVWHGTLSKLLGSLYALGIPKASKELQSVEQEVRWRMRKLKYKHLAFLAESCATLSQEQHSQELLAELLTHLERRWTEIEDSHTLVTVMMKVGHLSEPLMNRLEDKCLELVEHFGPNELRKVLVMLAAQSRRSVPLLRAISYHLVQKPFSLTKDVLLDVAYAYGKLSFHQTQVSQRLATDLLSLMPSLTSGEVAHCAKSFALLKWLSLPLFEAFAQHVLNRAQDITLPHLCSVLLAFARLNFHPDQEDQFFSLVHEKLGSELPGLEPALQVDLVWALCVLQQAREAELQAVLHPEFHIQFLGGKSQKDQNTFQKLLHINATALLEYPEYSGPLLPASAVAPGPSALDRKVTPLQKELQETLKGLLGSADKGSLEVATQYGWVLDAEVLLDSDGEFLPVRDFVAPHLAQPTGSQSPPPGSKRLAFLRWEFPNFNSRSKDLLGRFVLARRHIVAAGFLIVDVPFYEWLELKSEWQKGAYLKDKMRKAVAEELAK
Chain of UniProt P84103 (P84103 whole entry, looked up): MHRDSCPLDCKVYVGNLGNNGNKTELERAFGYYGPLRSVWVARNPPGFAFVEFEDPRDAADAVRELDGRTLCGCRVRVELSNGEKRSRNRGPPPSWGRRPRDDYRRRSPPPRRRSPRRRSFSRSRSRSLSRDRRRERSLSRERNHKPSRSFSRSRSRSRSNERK
Chain of UniProt Q01082 (Q01082 whole entry, looked up): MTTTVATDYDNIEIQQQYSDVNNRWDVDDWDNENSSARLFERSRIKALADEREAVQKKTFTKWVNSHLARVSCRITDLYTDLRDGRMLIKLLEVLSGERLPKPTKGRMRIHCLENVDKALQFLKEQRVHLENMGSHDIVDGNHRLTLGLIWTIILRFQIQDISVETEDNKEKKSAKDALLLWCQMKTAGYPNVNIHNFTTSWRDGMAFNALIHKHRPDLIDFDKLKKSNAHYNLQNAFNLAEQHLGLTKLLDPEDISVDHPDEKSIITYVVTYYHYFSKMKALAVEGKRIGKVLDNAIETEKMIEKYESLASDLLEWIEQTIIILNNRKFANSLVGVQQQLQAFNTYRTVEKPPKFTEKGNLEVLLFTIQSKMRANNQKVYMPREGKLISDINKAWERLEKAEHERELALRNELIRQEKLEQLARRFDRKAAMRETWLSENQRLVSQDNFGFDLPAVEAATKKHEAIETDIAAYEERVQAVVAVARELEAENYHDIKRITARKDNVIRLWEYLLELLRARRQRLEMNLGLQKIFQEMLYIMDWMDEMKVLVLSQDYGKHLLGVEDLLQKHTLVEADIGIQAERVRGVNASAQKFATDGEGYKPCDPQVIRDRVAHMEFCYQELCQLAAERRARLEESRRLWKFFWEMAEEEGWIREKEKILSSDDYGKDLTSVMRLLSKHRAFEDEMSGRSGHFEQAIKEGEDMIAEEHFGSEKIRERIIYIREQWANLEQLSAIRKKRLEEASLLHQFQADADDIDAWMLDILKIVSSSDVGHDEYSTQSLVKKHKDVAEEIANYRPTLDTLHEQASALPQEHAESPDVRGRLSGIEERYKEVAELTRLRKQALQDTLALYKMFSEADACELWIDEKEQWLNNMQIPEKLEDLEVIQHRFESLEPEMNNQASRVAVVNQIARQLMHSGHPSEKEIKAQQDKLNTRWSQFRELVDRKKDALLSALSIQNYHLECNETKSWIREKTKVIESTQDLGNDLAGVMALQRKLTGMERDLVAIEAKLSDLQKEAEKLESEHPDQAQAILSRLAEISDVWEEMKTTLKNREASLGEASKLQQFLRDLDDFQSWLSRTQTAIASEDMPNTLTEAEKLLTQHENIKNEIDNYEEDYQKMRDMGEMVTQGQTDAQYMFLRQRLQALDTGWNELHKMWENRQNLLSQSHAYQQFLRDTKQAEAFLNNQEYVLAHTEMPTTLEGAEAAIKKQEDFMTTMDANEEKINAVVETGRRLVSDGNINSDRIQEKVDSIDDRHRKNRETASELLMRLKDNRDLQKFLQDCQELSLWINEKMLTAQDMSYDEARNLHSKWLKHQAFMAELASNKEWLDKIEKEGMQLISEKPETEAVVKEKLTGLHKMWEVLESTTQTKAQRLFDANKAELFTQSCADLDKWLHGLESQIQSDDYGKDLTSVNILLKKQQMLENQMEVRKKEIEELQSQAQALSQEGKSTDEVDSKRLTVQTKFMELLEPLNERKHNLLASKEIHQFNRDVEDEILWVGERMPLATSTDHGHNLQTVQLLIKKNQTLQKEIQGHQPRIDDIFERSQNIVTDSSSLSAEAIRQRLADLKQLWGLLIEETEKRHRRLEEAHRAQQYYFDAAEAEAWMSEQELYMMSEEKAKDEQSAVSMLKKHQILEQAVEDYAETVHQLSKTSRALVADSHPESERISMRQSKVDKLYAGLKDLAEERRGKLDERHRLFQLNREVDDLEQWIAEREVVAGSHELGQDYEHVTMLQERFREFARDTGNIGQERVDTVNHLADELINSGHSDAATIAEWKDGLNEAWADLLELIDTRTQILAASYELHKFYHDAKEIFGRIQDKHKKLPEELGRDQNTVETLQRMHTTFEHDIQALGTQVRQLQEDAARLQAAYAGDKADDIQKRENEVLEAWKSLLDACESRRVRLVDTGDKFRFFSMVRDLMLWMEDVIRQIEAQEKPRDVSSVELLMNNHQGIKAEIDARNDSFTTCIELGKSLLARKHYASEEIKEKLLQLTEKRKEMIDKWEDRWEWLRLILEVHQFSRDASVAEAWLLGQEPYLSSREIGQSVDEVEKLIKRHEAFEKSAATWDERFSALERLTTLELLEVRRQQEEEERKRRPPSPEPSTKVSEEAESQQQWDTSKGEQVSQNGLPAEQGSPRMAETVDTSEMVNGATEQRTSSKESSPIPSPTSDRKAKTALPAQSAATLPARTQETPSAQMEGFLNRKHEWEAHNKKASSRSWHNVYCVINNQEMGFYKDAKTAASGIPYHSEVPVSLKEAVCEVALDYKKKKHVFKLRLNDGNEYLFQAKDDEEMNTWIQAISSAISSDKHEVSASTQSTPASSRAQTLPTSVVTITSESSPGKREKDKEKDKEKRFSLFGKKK
Chain of UniProt Q9BZJ4 (Q9BZJ4 whole entry, looked up): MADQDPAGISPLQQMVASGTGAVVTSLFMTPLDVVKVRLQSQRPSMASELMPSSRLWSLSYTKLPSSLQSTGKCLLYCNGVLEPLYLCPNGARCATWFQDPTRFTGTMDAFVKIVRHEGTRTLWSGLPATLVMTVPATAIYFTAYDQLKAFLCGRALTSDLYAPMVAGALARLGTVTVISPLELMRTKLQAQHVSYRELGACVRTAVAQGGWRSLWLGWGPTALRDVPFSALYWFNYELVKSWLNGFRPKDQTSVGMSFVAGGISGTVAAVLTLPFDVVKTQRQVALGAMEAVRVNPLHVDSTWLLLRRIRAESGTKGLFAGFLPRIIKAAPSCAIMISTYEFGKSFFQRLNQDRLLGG
Chain of UniProt Q15208 (Q15208 whole entry, looked up): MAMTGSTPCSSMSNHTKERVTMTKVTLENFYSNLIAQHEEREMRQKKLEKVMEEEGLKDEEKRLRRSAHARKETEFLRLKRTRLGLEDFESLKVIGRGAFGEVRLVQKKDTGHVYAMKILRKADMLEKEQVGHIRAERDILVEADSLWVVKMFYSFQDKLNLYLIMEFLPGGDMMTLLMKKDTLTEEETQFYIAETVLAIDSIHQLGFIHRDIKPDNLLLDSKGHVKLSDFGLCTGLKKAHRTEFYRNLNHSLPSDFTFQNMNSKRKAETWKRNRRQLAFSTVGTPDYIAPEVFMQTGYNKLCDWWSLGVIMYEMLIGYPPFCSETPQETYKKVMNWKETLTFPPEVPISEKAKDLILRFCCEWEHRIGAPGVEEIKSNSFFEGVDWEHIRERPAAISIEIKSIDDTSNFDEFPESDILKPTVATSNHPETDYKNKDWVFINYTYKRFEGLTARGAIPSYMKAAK
Chain of UniProt O00193 (O00193 whole entry, looked up): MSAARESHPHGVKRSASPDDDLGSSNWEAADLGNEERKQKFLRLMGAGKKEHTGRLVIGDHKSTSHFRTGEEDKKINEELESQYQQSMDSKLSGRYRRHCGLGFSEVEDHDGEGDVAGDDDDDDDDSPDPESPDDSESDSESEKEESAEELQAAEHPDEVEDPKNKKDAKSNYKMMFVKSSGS

Row | Target | log2 fold change [1] | log2 fold change [2] | log2 fold change [3] | log2 fold change [4] | log2 fold change [5] | log2 fold change [6] | log2 fold change [7] | log2 fold change [8] | log2 fold change [9] | log2 fold change [10] | log2 fold change [11] | log2 fold change [12] | log2 fold change [13] | log2 fold change [14] | log2 fold change [15] | log2 fold change [16] | log2 fold change [17] | log2 fold change [18] | log2 fold change [19] | log2 fold change [20]
1 | TBRG4 (UniProt Q969Z0) | 0.072 | 0.18 | 0.046 | -0.154 | 0.063 | -0.056 | 0.056 | -0.201 | -0.07 | -0.036 | -0.031 | 0 | -0.188 | -0.134 | -0.578 (active) | -0.624 | -0.038 | -0.014 | 0.029 | -0.171
2 | SMAP2 (UniProt Q8WU79) | -0.044 | 0.13 | -0.005 | -0.032 | -0.029 | 0.019 | -0.015 | 0.017 | -0.086 | 0.038 | 0.04 | -0.027 | 0.039 | 0.048 | -0.039 | 0.02 | 0.137 | 0.015 | -0.025 | 0.004
3 | SLIRP (UniProt Q9GZT3) | 0.019 | 0.205 | 0.27 | -0.014 | 0.067 | 0.093 | 0.023 | -0.187 | -0.013 | -0.028 | 0.004 | 0.035 | -0.192 | -0.027 | -0.239 | -0.02 | 0.393 (active) | -0.016 | 0.088 | -0.342
4 | STK38 (UniProt Q15208) | 0.039 | 0.138 | 0.029 | -0.021 | 0.014 | 0.079 | 0.057 | 0.049 | -0.025 | -0.05 | 0.004 | -0.073 | -0.308 (active) | 0.101 | -0.085 | -0.089 | 0.016 | 0.058 | 0.038 | -0.026
5 | STEAP3 isoform 2 (UniProt Q658P3) | 0.053 | 0.038 | 0.017 | -0.019 | 0.053 | 0.02 | -0.008 | 0.004 | -0.036 | 0.032 | -0.002 | -0.005 | -0.067 | 0.013 | -0.087 | -0.011 | 0.032 | 0.043 | 0.019 | 0.044
6 | SMAP (UniProt O00193) | -0.006 | 0.026 | 0.119 | 0.017 | -0.063 | 0.073 | -0.012 | 0.015 | 0.006 | 0.047 | 0.134 | -0.063 | -0.021 | 0.007 | -0.004 | 0.058 | -0.018 | -0.049 | 0.029 | -0.021
7 | SPTBN1 (UniProt Q01082) | 0.003 | 0.067 | -0.065 | 0.011 | 0.03 | 0.046 | 0.021 | -0.055 | -0.067 | -0.071 | -0.079 | -0.013 | -0.033 | 0.08 | 0.043 | -0.094 | 0.024 | 0.044 | -0.012 | -0.001
8 | SLC25A39 (UniProt Q9BZJ4) | -0.072 | -0.217 | 0.038 | 0.062 | 0.193 | 0.118 | -0.042 | -0.046 | -0.186 | 0.112 | 0.037 | 0.032 | 0.068 | -0.035 | -0.112 | -0.673 (active) | 0.035 | 0.294 | -0.129 | -0.11
9 | SRSF3 (UniProt P84103) | -0.074 | -0.03 | -0.35 | 0.053 | -0.074 | -0.009 | -0.003 | 0.006 | 0.097 | -0.107 | -0.207 | 0.11 | -0.035 | 0.112 | 0.19 | 0.083 | 0.152 | 0.064 | 0.125 | -0.134
